Vif-A3G inh: qHTS for Inhibitors of Vif-A3G Interactions: qHTS. DNA dC->dU-editing enzyme APOBEC-3G (Homo sapiens), Q9HC16. HeLa A3G-eYFP + Vif (tagged APOBEC3G with the HIV-1 protein that degrades it), YFP fluorescence, overnight. Potency, µM (titrated, usually from 46.1 µM), for the others: at the top dose activity, negative = active, hits mostly inhibitors. hit rate 0.076% among 410,000; further: potency means the concentration at half of the fitted maximal effect; on the % scale 0 is the no-effect control and ±100 the full control effect; nearly all actives have a fitted effect of over 60% in size
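Read-out is eYFP fluorescence (Ex 488/Em 500-530) from Vif-expressing HeLa A3G-eYFP cells; more signal means A3G escaped Vif-mediated degradation. Cells plated overnight, compound pinned in, incubated overnight at 37 deg C.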
S-ASM inh: Inhibitors of Secretory Acid Sphingomyelinase (S-ASM): qHTS; Sphingomyelin phosphodiesterase (Homo sapiens), P17405; placental ASM, HMU-PC fluorogenic substrate, 60 min; Potency, µM (series often up to 57.5 µM), for inactives: at the top dose activity change, negative = inhibition, actives largely listed as inhibitors; hit rate 0.006% among 340,000; AID 504937, 2011; further: potency means the concentration at half of the fitted maximal effect
Target sequence (P17405 47-631 limits assumed): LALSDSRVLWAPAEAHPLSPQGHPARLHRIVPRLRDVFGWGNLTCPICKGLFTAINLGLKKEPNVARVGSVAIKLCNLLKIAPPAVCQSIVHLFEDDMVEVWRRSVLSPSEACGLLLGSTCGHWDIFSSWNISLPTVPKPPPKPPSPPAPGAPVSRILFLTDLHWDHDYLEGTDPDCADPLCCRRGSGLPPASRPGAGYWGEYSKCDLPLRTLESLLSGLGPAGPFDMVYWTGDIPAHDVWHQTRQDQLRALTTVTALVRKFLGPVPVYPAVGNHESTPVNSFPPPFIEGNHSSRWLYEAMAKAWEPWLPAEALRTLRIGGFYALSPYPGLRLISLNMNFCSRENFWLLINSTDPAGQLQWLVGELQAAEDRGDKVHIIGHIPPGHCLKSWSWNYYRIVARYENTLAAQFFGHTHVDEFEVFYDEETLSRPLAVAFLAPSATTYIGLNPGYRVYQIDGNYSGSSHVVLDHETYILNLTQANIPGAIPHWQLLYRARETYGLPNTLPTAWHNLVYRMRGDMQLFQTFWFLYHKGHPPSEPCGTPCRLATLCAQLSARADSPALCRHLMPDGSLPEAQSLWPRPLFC
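Fluorogenic HMU-PC substrate (9 uM final) is turned over by placental ASM in 60 min at 37 C after a 10 min compound preincubation. Reaction ended by alkaline stop (pH 10), with fluorescence read at 386/447 nm.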
Akt phos inh: HTS Assay for Inhibitors of Akt Phophorylation: Primary Screen. Neuro2A IGF-stimulated pAkt S473 HTRF, 20 min; stronger effect = lower value. activity change, % for hits at 50 µM. hit rate 0.32% among 360,000. AID 651550, 2012; in the data active means activity change below about -80%; inconclusive means mostly about -51% to -80%; further: on the % scale 0 is the no-effect control and ±100 the full control effect
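Neuro2A cells in DMEM with 0.5% FBS, overnight at 37 deg C, given compound at single 50 µM final, then IGF (6 nM final) for 20 min at 37 deg C. Lysed; phospho-Akt Ser473 by HTRF after 24 h, 665/615 ratio.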
Vif-A3F inh: qHTS for Inhibitors of Vif-A3F Interactions: qHTS. Potency, µM (highest dose often 46.1 µM), without a hit: at the highest dose activity, negative = active. HeLa A3F-eYFP + Vif (tagged APOBEC3F with the HIV-1 protein that degrades it), YFP fluorescence increase. hit rate 0.2% among 390,000; further: potency means the concentration at half of the fitted maximal effect; % of control where 0% means no effect; nearly all actives have a fitted effect of over 65% in size
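Fluorescence increase (Ex 488/Em 500-530) after overnight compound treatment at 37 deg C flags inhibition of Vif-driven A3F-eYFP loss in stable HeLa A3F-eYFP/Vif cells seeded overnight beforehand.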
12-LOX inh: Primary qHTS assay for inhibitors of human arachidonate 12S-lipoxygenase (ALOX12): Round 2; Polyunsaturated fatty acid lipoxygenase ALOX12 (Homo sapiens), P18054; purified 12hLO, xylenol orange hydroperoxide absorbance; Potency, µM (highest dose often 108 µM), for inactives: top-dose activity change, negative = inhibition, actives largely listed as inhibitors; hit rate 1.1% among 580,000; AID 1671190, 2021; further: potency means the concentration at half of the fitted maximal effect; on the % scale 0 is the no-effect control and ±100 the full control effect
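Purified human 12hLO (150 nM final) in 25 mM Hepes, 0.01% Triton X-100, pH 7.0 was preincubated 15 min at room temperature with compound. Then 40 uM arachidonic acid was added, 30 min. Hydroperoxide was read by Fe-XO absorbance ratio 573/405 nm.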
TSG101-PTAP inh: qHTS Assay for Iinhibitors of HIV-1 Budding by Blocking the Interaction of PTAP/TSG101; Fluorescence polarization, FITC-PTAP peptide / Tsg101 binding; Potency, µM (highest dose often 115 µM), for inactives: at the top dose activity change, negative = inhibition, usual class: inhibitors; 340,000 tested, under 10 active; active means well fitted inhibition curve with a large enough effect in the main read-out, with a control signal flat, not every such curve was filed as active; inconclusive means small, poorly fitted or top-dose-only effect, or effect the other way, or a change in a side signal; inactive means no such curve, though single readings can be large or run the other way; further: potency means the concentration at half of the fitted maximal effect; % of control where 0% means no effect
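FP read-out: FITC-PTAP peptide, 50 nM final, binding Tsg101 binding domain, 10 uM final; 20 min, r.t.; 10 mM HEPES pH 7.5, 0.15 M NaCl, 0.01% Tween 20, 3 mM EDTA, 0.1 mM TCEP.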
* hit, by the source's call. A selection: hits, their analogues and other compounds. The true share with any hit is near 1.4%. Unless noted, the call rests on the fitted dose curve; in most records, active means well fitted curve in the direction sought with a large enough effect; inconclusive means small, poorly fitted or top-dose-only effect, or another doubt; inactive means no such curve, though single readings can be large; an effect the other way counts as inactive or inconclusive.

`CCOc1c(C)cc2[nH]c(CCC(=O)O)nc2c1C` gave Vif-A3G inh -0.4%, S-ASM inh 4.3%, Akt phos inh -111.6%*, Vif-A3F inh 6.3%, 12-LOX inh 0.0% and TSG101-PTAP inh -6.2%.
`O=C(NC(=S)NC1CCS(=O)(=O)C1)c1ccccc1` (stereo unspecified) gave Vif-A3G inh -1.0%, S-ASM inh 5.4%, Akt phos inh inactive, Vif-A3F inh -8.1%, 12-LOX inh 62.9% and TSG101-PTAP inh -5.0%.
COc1cc(-c2ccc(Nc3ccccc3C(=O)O)c(OC)c2)ccc1Nc1ccccc1C(=O)O was read as Vif-A3G inh -4.8%, S-ASM inh -18.1%, Akt phos inh inactive, Vif-A3F inh 4.0%, 12-LOX inh 35.5µM* and TSG101-PTAP inh -5.3%.
For Cc1cc(C)cc(OCCn2c(CN(C)C(=O)c3ccco3)nc3ccccc32)c1 the results were 12-LOX inh -1.7%.
`c1ccc(CNc2ncncc2-c2ccc3c(c2)OCO3)cc1` gave 12-LOX inh 25.1µM*.
Screening CN(C)/C=C1\C(=O)ON=C1c1ccccc1 returned Vif-A3G inh -2.0%, S-ASM inh 1.6%, Akt phos inh inactive, Vif-A3F inh 0.3%, 12-LOX inh -4.2% and TSG101-PTAP inh -2.3%.
Screening COC(=O)c1cc(Br)ccc1NC(=O)c1ccc(OC)cc1 returned 12-LOX inh -9.1%.
`CCc1ccc(NC(=S)/N=C(\N)Nc2nc(C)c3cc(CC)ccc3n2)cc1` gave Vif-A3G inh -6.5%, S-ASM inh -3.4%, Akt phos inh inactive, Vif-A3F inh 1.8%, 12-LOX inh 35.5µM* and TSG101-PTAP inh -0.4%.
`Cc1c(C(=O)Nc2cccc(S(=O)(=O)N3CCCC3)c2)oc2c(F)cccc12` gave 12-LOX inh 1.4%.
For CCOC(=O)c1c(NC(=S)Nc2ccccc2)sc(C)c1C the results were Vif-A3G inh -4.7%, S-ASM inh -0.2%, Akt phos inh inactive, Vif-A3F inh -4.7%, 12-LOX inh -26.1% and TSG101-PTAP inh -8.7%.
COc1ccc(C2=Nc3ccccc3NC(=O)C2N(CCc2cc(OC)cc(OC)c2)C(C)=O)cc1 (stereo unspecified) was read as Vif-A3G inh -0.6%, Akt phos inh inactive and 12-LOX inh inconclusive.
`COc1ccc(/C=C/C(=O)OCC(=O)Nc2ccc(S(N)(=O)=O)cc2)cc1OC` gave Vif-A3G inh -0.5%, S-ASM inh 10.5%, Akt phos inh inactive, Vif-A3F inh 1.5%, 12-LOX inh 0.0% and TSG101-PTAP inh 0.5%.
For CCOc1ccc(S(=O)(=O)N(CC(=O)N/N=C/c2ccc(-c3ccc([N+](=O)[O-])cc3)o2)c2ccccc2)cc1 the results were Vif-A3G inh inconclusive, S-ASM inh 2.0%, Akt phos inh inactive, Vif-A3F inh 5.7%, 12-LOX inh 31.6µM* and TSG101-PTAP inh 3.6%.
Cc1ccccc1C(=O)NC(=S)NCCC1=CCCCC1 was read as Vif-A3G inh -12.8%, S-ASM inh -1.8%, Akt phos inh inactive, Vif-A3F inh -6.4%, 12-LOX inh 22.4µM* and TSG101-PTAP inh 1.7%.
For COCCNC(=O)CCc1c(C)nn(-c2ccc(OC)cc2)c1Oc1ccccc1F the results were 12-LOX inh 4.0%.
Screening Cc1ccc(S(=O)(=O)/N=C2\C=C(NS(=O)(=O)c3ccccc3)C(=O)c3ccccc32)cc1 returned Vif-A3G inh -0.9%, S-ASM inh -0.3%, Akt phos inh inactive, Vif-A3F inh 6.7%, 12-LOX inh inconclusive and TSG101-PTAP inh -12.2%.
`COc1ccc(OC)c(C2CCCN2CC(=O)N(CCC#N)c2ccccc2F)c1` (stereo unspecified) gave 12-LOX inh 5.4%.
For CSc1cccc(NC(=O)c2cc(=O)c(OCc3ccccc3F)co2)c1 the results were 12-LOX inh 66.8%.
CCOc1cccc(C(=O)NC(=S)Nc2ccccc2)c1 was read as Vif-A3G inh -4.6%, S-ASM inh -2.0%, Akt phos inh inactive, Vif-A3F inh -21.7%, 12-LOX inh 14.1µM* and TSG101-PTAP inh -0.9%.
Cc1ccc(Sc2ccc(/C=C(\C#N)c3nc4ccccc4[nH]3)o2)cc1 was read as 12-LOX inh -28.4%.
Cc1ccc(S(=O)(=O)N/N=C/c2ccc(O)c(O)c2)cc1[N+](=O)[O-] was read as Vif-A3G inh -11.2%, S-ASM inh -4.5%, Akt phos inh inactive, Vif-A3F inh inconclusive, 12-LOX inh 50.1µM* and TSG101-PTAP inh -1.4%.
Screening CCOC(=O)C1=C(COC(=O)c2ccc3ccccc3c2O)NC(=O)NC1C (stereo unspecified) returned Vif-A3G inh -0.7%, S-ASM inh -9.0%, Akt phos inh inactive, Vif-A3F inh -0.3%, 12-LOX inh 39.8µM* and TSG101-PTAP inh -10.1%.
Screening S=C(NCc1ccccc1)NC1CCCCC1 returned Vif-A3G inh 0.0%, S-ASM inh 0.5%, Akt phos inh inactive, Vif-A3F inh 1.1%, 12-LOX inh -29.3% and TSG101-PTAP inh 0.1%.
`C/C(=N/NC(=O)c1ccccc1[N+](=O)[O-])c1cccc(NC(=O)C2CCCCC2)c1` gave 12-LOX inh 37.8%.
O=C(NCc1ccoc1)Nc1cccc(C(=O)N2CCCC2)c1 was read as 12-LOX inh 109.6%.
C=CCNC(=S)NNC(N)=S was read as 12-LOX inh 8.91µM*.
For Fc1ccc(CNc2nc3ccc(Cl)cc3n3nnnc23)cc1 the results were Vif-A3G inh -11.6%, Vif-A3F inh 7.94µM* and 12-LOX inh inconclusive.

Screening data deposited in PubChem by National Center for Advancing Translational Sciences (NCATS).
